Here are results for 21 compounds from PubChem BioAssay (NCATS).

Holding throughout (test): qHTS profiling for inhibitors of Plasmodium falciparum proliferation (AID 504749); note: nearly all actives have a fitted effect of over 60% in size
Conditions in all cases: P. falciparum in erythrocytes, SYBR Green DNA, 72 h; series mostly up to 28.7 µM
Background: Quantitative high-throughput screening tests each substance at several concentrations.

The subject of one assay is CP286. The method, boiled down: (§1)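 P. falciparum-infected erythrocytes (0.3% parasitemia, 2.5% hematocrit) incubated with compound 72 h at 37 C, 5% CO2. Parasite DNA detected by SYBR Green after lysis, overnight at room temperature; normalised to 0.29 uM artemisinin and DMSO.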
Another assay deals with CP315. Put shortly:
as §1

A further assay relates to CP335. The method, boiled down: as §1
For a further assay, the system named is DFO2036. The method, boiled down:
as §1

A further assay concerns DIV17. The method, boiled down:
as §1

The test system of a further assay is ECU. The method, boiled down:
as §1

The test system of the next assay is FAB9. Put shortly:
as §1

Another assay has as its system GB4. The method, boiled down: as §1
The subject of the next assay is HB3. Put shortly: as §1
A further assay concerns JCK. Put shortly:
as §1

The subject of the next assay is CP269. The method, boiled down: as §1
The next assay has as its system CP291. The method, boiled down: as §1
A further assay relates to CP305. The method, boiled down: as §1
A further assay has as its system CP325. Put shortly: as §1
A further assay deals with CP329. The method, boiled down: as §1
The subject of the next assay is DIV14. The method, boiled down: as §1
The next assay concerns Dd2. Put shortly: as §1
The next assay concerns ICS. Put shortly:
as §1

Another assay deals with CP297. Put shortly:
as §1

Another assay has as its system DIV30. The method, boiled down:
as §1

Inconclusive results are not listed. The source made the active and inactive calls. Calls come from the whole dose curve; as a rule, active = well fitted inhibition curve with a large enough effect; inconclusive = small, poorly fitted or top-dose-only effect; inactive = flat fitted curve, though single readings scatter.
Potency is the fitted concentration of half-maximal effect.

Regarding `CNC(=O)Oc1ccc2c(c1)[C@]1(C)CCN(C)[C@@H]1N2C`, the Potency in the assay on CP286 is 7.08 µM (active); in the assay on CP335, 7.57 µM (active); with DFO2036 it was 2.24 µM (active); in the assay on DIV17 it was 4.26 µM (active); with ECU, 1.78 µM (active); with FAB9, 2 µM (active). Further, the Potency with GB4 is 4.78 µM (active); in the assay with HB3, 2 µM (active); with JCK, 2.82 µM (active). Further, in the assay with CP315, the Potency result is “inactive”.
On to `COc1ccc2[nH]c(S(=O)Cc3ncc(C)c(OC)c3C)nc2n1` (stereo not given), for which the Potency result in the assay on CP269, in the assay with CP291, in the assay on CP305, in the assay with CP315, with CP325 and in the assay on CP329 was “inactive” throughout. For the same compound, the Potency in the assay with DIV14 was 3.38 µM (active); with DIV17, 4.78 µM (active); with Dd2, 12.6 µM (active); with ECU it was 6.31 µM (active); with ICS, 7.94 µM (active).
For the compound `Cc1ccc2nc(N)[nH]c(=O)c2c1Sc1ccncc1`, the Potency in the assay on CP286 was 2.82 µM (active); in the assay on DFO2036, 10 µM (active); with Dd2, 11.2 µM (active); in the assay with GB4, 10.7 µM (active); in the assay with JCK, 12.6 µM (active). Also, the Potency result with CP297, in the assay on CP315 and in the assay on DIV30 was “inactive” in each case.
Turning to `CNCCC(Oc1ccc(C(F)(F)F)cc1)c1ccccc1` (stereo not given), the Potency in the assay on CP286 is 10 µM (active); in the assay with DIV14 it was 3.01 µM (active); in the assay on DIV17, 6.75 µM (active); with DIV30 it was 6.75 µM (active); in the assay on GB4, 13.5 µM (active); in the assay on ICS, 7.94 µM (active). Besides, the Potency result in the assay on CP297, in the assay with CP315, in the assay on CP329, in the assay on DFO2036, in the assay with FAB9 and in the assay on HB3 was “inactive” throughout.
With `CCN(CC)CCNC(=O)c1c(C)[nH]c(/C=C2\C(=O)Nc3ccc(F)cc32)c1C`, the Potency is 5.36 µM (active) in the assay on CP269; 11.2 µM (active) in the assay on CP286; 10.7 µM (active) in the assay on CP315; 12 µM (active) with CP329; 12 µM (active) with CP335; 8.91 µM (active) with DFO2036. The Potency was 4.78 µM (active) in the assay on DIV14; 5.36 µM (active) with DIV17; 13.5 µM (active) in the assay on DIV30; 11.2 µM (active) in the assay with Dd2; 7.94 µM (active) in the assay with ECU; 7.57 µM (active) in the assay with GB4. The Potency in the assay on HB3 was 8.91 µM (active); in the assay on ICS, 3.98 µM (active).
For `O=C1c2c(O)cccc2Cc2cccc(O)c21`, the Potency entry in the assay on CP269, with CP286, in the assay on CP297, in the assay with CP305, in the assay with CP315 and in the assay on CP325 was “inactive” each time. Further, the Potency entry in the assay on CP329, with CP335, in the assay on DFO2036, in the assay on DIV14, with DIV17 and with DIV30 was “inactive” in each case. Further, the Potency result in the assay on Dd2, in the assay with ECU, in the assay on FAB9, in the assay with GB4, with HB3 and in the assay on ICS was “inactive” in each case. In addition, the Potency entry with JCK was “inactive”.
On to `OCc1cc(C(O)CNCCCCCCOCCCCc2ccccc2)ccc1O` (stereo not given), for which the Potency result in the assay on CP269, in the assay on CP291, with CP297, in the assay with CP305, in the assay with CP315 and with CP325 was “inactive” in each case. For the same compound, the Potency entry with CP329, with DFO2036, in the assay on Dd2, in the assay with ECU, in the assay on FAB9 and in the assay with HB3 was “inactive” throughout. For the same compound, in the assay on JCK, the Potency result is “inactive”. For the same compound, in the assay on GB4, the Potency was 9.53 µM (active).
As for `NC(=O)N/N=C/c1ccc([N+](=O)[O-])o1`, the Potency entry in the assay on CP315, in the assay with CP329, in the assay with FAB9 and in the assay with JCK was “inactive” each time. Further, the Potency is 10 µM (active) in the assay on Dd2, 13.5 µM (active) in the assay on GB4, 11.2 µM (active) in the assay on HB3 and 11.2 µM (active) in the assay with ICS.
As for `CCCn1cnc2c1c(=O)n(CCCCC(C)=O)c(=O)n2C`, the Potency result in the assay on CP286, in the assay on CP291, with CP297, with CP305, in the assay with CP315 and with CP325 was “inactive” each time. Also, the Potency result in the assay with CP329, in the assay with CP335, in the assay on DFO2036, with DIV14, with DIV30 and in the assay with Dd2 was “inactive” each time. The Potency result with ECU, in the assay on FAB9, in the assay with HB3 and with JCK was “inactive” throughout.
As for `COCCOC(=O)C1=C(C)NC(C)=C(C(=O)OC/C=C/c2ccccc2)C1c1cccc([N+](=O)[O-])c1` (stereo not given), the Potency was 9.53 µM (active) in the assay with CP335; 13.5 µM (active) with DIV14; 8.49 µM (active) in the assay on DIV17; 12.6 µM (active) in the assay with Dd2; 10 µM (active) with ECU; 11.2 µM (active) in the assay with HB3. Further, in the assay on ICS, the Potency was 11.2 µM (active). The Potency entry in the assay with FAB9 and in the assay with JCK was “inactive” in each case.
Take `OCCN1CCN(CCCN2c3ccccc3Sc3ccc(Cl)cc32)CC1`: the Potency in the assay with CP286 is 3.16 µM (active); with CP335, 2.56 µM (active); in the assay with DIV14 it was 5.73 µM (active); in the assay on DIV17 it was 5.1 µM (active); in the assay on Dd2, 3.55 µM (active); with ECU it was 3.16 µM (active). Further, the Potency in the assay with GB4 is 4.55 µM (active); with ICS, 3.98 µM (active). The Potency result in the assay on DIV30 was “inactive”.
With `CCN(CC)CCNC(C(=O)OCCC(C)C)c1ccccc1` (stereo not given), the Potency entry with CP315, in the assay with FAB9, with HB3 and with JCK was “inactive” in each case. Also, the Potency in the assay on DIV14 is 4.26 µM (active); in the assay on DIV17, 7.57 µM (active); with Dd2, 7.08 µM (active); in the assay with GB4 it was 7.57 µM (active); in the assay on ICS it was 5.62 µM (active).
As to `CC(C(O)c1ccc(O)cc1)N1CCC(Cc2ccccc2)CC1` (stereo not given), the Potency was 12 µM (active) in the assay on CP269; 16.9 µM (active) in the assay on CP291; 15.1 µM (active) in the assay on CP305; 15.1 µM (active) in the assay on CP325; 10.7 µM (active) with CP335; 13.5 µM (active) in the assay with DIV14. The Potency in the assay on DIV17 was 15.1 µM (active); in the assay with Dd2, 8.91 µM (active); in the assay on GB4 it was 7.57 µM (active). Also, the Potency result with FAB9 was “inactive”.
On to `Oc1ccc(C(O)CNCCCCCCNCC(O)c2ccc(O)c(O)c2)cc1O` (stereo not given), for which the Potency was 7.08 µM (active) in the assay with CP286; 9.53 µM (active) in the assay on CP335; 10.7 µM (active) with DIV14; 15.1 µM (active) with DIV17; 10 µM (active) in the assay on Dd2; 13.5 µM (active) in the assay with GB4. Further, in the assay with ICS, the Potency is 6.31 µM (active). Moreover, the Potency result in the assay on DFO2036 and in the assay on FAB9 was “inactive” throughout.
With `CN1CCCCC1CCN1c2ccccc2Sc2ccc(S(C)=O)cc21` (stereo not given), the Potency result in the assay with CP297, with CP315, in the assay with CP325, in the assay with CP329, in the assay on DFO2036 and in the assay on ECU was “inactive” throughout. The Potency result with FAB9, in the assay on HB3 and in the assay with JCK was “inactive” in each case. Moreover, the Potency was 7.57 µM (active) in the assay on DIV14, 12 µM (active) in the assay with DIV17 and 5.01 µM (active) with ICS.
For `CN(C)CCN(Cc1ccccc1)c1ccccn1`, the Potency result in the assay on CP269, in the assay with CP297, with CP315, in the assay with CP329, in the assay with DFO2036 and in the assay with ECU was “inactive” in each case. Also, the Potency entry with FAB9, in the assay with HB3 and in the assay with JCK was “inactive” throughout.
Consider `CCCCN1CCCC[C@H]1C(=O)Nc1c(C)cccc1C`, for which the Potency result in the assay with CP269, with CP286, in the assay on CP297, in the assay with CP305, in the assay on CP315 and in the assay with CP325 was “inactive” in each case. The Potency result in the assay on CP329, with DFO2036, with DIV14, with DIV17, with DIV30 and in the assay on Dd2 was “inactive” throughout. The Potency entry in the assay on ECU, with FAB9, in the assay on HB3, in the assay on ICS and in the assay with JCK was “inactive” throughout.
Turning to `[Cl][In]([Cl])[Cl]`, the Potency entry with CP315 and in the assay on CP329 was “inactive” throughout. Further, the Potency with DIV30 is 15.1 µM (active); with Dd2 it was 11.2 µM (active); with ICS, 2.51 µM (active).
For the compound `Cn1c(=O)c2c(ncn2CC2OCCO2)n(C)c1=O`, the Potency entry in the assay on CP269, in the assay on CP286, with CP291, with CP305, in the assay with CP315 and in the assay on CP325 was “inactive” in each case. Besides, the Potency result in the assay on CP329, with CP335, with DFO2036, in the assay on DIV14, with DIV17 and with DIV30 was “inactive” in each case. For the same compound, the Potency entry in the assay on Dd2, with ECU, in the assay with FAB9, in the assay with GB4, in the assay with HB3 and with ICS was “inactive” throughout. Moreover, the Potency entry with JCK is “inactive”.
`Cc1c(O)cccc1C(=O)N[C@@H](CSc1ccccc1)[C@H](O)CN1C[C@H]2CCCC[C@H]2C[C@H]1C(=O)NC(C)(C)C`: the Potency entry with CP305, in the assay on CP329 and with FAB9 was “inactive” throughout. The Potency in the assay on DIV14 is 16.9 µM (active); in the assay on DIV30 it was 15.1 µM (active); in the assay on Dd2 it was 11.2 µM (active); with ECU it was 11.2 µM (active); with HB3, 10 µM (active); in the assay on ICS, 4.47 µM (active).
As to `NC1CCN(c2cccc(Cl)n2)CC1`, the Potency result with CP269, in the assay on CP286, in the assay with CP291, in the assay on CP305, in the assay on CP315 and in the assay on CP325 was “inactive” in each case. The Potency entry in the assay with CP329, in the assay with CP335, with DFO2036, in the assay on DIV30, with ECU and in the assay with FAB9 was “inactive” each time. In addition, the Potency entry with HB3, in the assay on ICS and in the assay with JCK was “inactive” in each case. In addition, the Potency with GB4 is 7.57 µM (active).
